Bioassay records deposited in PubChem BioAssay by University of Kansas High Throughput Screening Laboratory.
Compounds with a hit are over-represented: about 3.6% of the library has one in this group of screens.
mHTT CaM bind: disrupts binding of mutant huntingtin to calmodulin | P42858 | AlphaScreen His-mHTT/GST-CaM binding, luminescence | inhibition, % at 15 µM | 190,000 tested, 3.6% active
Pf apPOL inh: Pf-apPOL DNA polymerase inhibition. Recombinant Pf-apPOL, molecular beacon fluorescence, 1.5 h. inhibition, % at 10 µM. 210,000 tested, 0.25% active. AID 1794808
A number is an active result; i = inactive; nt = no result shown; + = active, no number. No stated cut-off is given here; in the data, active means inhibition above about 50%; inactive means the rest.

SMILES	mHTT CaM bind	Pf apPOL inh
N/C(=N\OC(=O)c1ccc([N+](=O)[O-])cc1Cl)c1ccc(Cl)cc1	i	i
Cc1ccc(-c2csc(N)n2)c(C)c1	i	i
CCN1CCc2c(sc(NC(=O)Nc3ccc(Cl)c(Cl)c3)c2C(N)=O)C1	85	i
COc1ccccc1C(=O)O/N=C1\C=C(C(C)C)C(=O)C=C1C	+	i
COc1ccc(-c2c3c(=O)n(C)c(=O)n(C)c3cn2-c2ccccc2O)cc1	i	92
Cc1c(Cl)cccc1NC(=O)Cn1[nH]c2c(cnc3ccc(F)cc32)c1=O	58	i
O=C1CC(CNS(=O)(=O)c2cccc(C(F)(F)F)c2)CN1c1ccc(Cl)cc1 (configuration not stated)	i	i
Cc1ccc(-c2cn(-c3ccc(C)c(F)c3)c(=O)[nH]2)cc1	i	i
Cc1ccccc1-c1cc(-c2ccccc2O)n[nH]1	52	i
Cn1nc(NC(=O)c2ccc(F)cc2Cl)c2c1NC(=O)CC2c1ccco1 (configuration not stated)	i	i
O=C(c1ccccc1I)N1CCN(c2cccc(Cl)c2)CC1	77	i
COc1ccc(NC(=O)CSc2nc3[nH]ncc3c(=O)n2-c2ccc(Cl)cc2)c(OC)c1	i	i
O=C(CCC(=O)N1CC2CCCN2c2ccccc21)NCCN1CCCCCC1 (configuration not stated)	i	i
CCOc1ccc(C(=O)Nc2cnn(Cc3ccc(F)cc3)c2)cc1	i	i
COC(=O)c1ccc(NCc2cccs2)cc1	i	i
Cc1ccnc(Nc2nc(CC(=O)Nc3nnc(C)s3)cs2)c1	56.5	i
O=C(CSc1nnc(-c2ccco2)c(-c2ccco2)n1)Nc1ccc(Cl)cc1	99	i
O=C1CCCC2=C1C(c1ccccc1)C1C(=O)c3ccccc3C1=N2 (configuration not stated)	i	i
Cc1cc(C)c(NS(=O)(=O)c2ccc(NC(=O)CCc3ccccc3)cc2)c(C)c1	i	i
O=C(Nc1ccncc1)c1c(O)c2cccc3c2n(c1=O)CC3	i	i
COc1ccc(-c2cc3nc4c(c(=O)n3[nH]2)CN(C(=O)Nc2ccccc2Cl)CC4)cc1	i	i
Cc1ccc(-n2nc3c(c2NC(=O)/C=C/c2ccccc2)CSC3)c(C)c1	i	i
CCN(CC)c1ncc2c(n1)CCC(C(=O)N(C)CC(=O)N1CCCCCC1)C2 (configuration not stated)	i	i
COc1ccc(NC(=O)NC(c2ccccc2)c2ccccc2)cc1N1CCCC1=O	55	i
Cc1cccc2oc(-c3cc(N=Cc4cc([N+](=O)[O-])cc([N+](=O)[O-])c4O)ccc3O)nc12	i	i
SMILES	mHTT CaM bind	Pf apPOL inh
Oc1ccc(C=Nc2ccc(-c3ccccc3)cc2)cc1	i	i
COc1ccccc1Nc1nc(-c2ccc(OC)c(OC)c2)cs1	i	i
O=C(c1cc2ccccc2o1)N1CCN=C1SCc1cccc(Cl)c1	i	i
COc1ccc(N)cc1-n1c(C)ccc1C	76.3	i
COc1ccc(OC)c(N2CCN(Cc3ccccc3F)C(C)C2=O)c1 (configuration not stated)	i	i
O=C1NCCN(Cc2ccccc2)C1=O	i	i
O=C1C(Nc2ccc(O)cc2)=CC(=NS(=O)(=O)c2cccs2)c2ccccc21	94	i
COc1ccc(-c2csc(=Nc3ccccc3)n2CCO)cc1F	53	i
COc1cccc2c1OC1(CCC(C)CC1)N1N=C(c3ccco3)CC21 (configuration not stated)	i	i
COCOCCn1cc(CN2CCS(=O)(=O)N(Cc3ccc(-c4ccc(F)cc4)cc3)C(C)C2=O)nn1 (configuration not stated)	63	i
CC(=O)Nc1nc2ccc(Br)cc2s1	i	i
O=C1[C@H](Cc2ccccc2)NCCCC[C@@H](c2ccc(Cl)cc2)N1Cc1ccc(Cl)cc1	100	i
CC1=NN(C(=O)COc2cc(C)c(Cl)c(C)c2)C(O)(C(F)(F)F)C1 (configuration not stated)	i	i
O=C1N=C(N2CCOCC2)S/C1=C\c1ccccc1	i	i
Oc1c(Cl)cc(Cl)cc1C=NNC(=S)NC1CC2CCC1C2 (configuration not stated)	nt	i
CCCn1c(=N)c(S(=O)(=O)c2ccc(C)cc2)cc2c(=O)n3ccccc3nc21	i	i
CCOc1ccc(CN2CCc3nc(Nc4ccccc4)ncc3C2)cc1OCC	i	i
Cc1c(Br)c([N+](=O)[O-])nn1CC(=O)NC1CCc2ccccc21 (configuration not stated)	i	i
Nc1c(C(=O)O)cc(Br)c2c1C(=O)c1ccccc1C2=O	51.8	i
CCCn1c(C2CCN(Cc3cn(C)nc3C)C2)nc2cccnc21 (configuration not stated)	i	i
O=C(c1ccc(F)cc1)N1CCCC(c2ccnc(Nc3ccccc3)n2)C1 (configuration not stated)	i	i
Cc1ccccc1NC(=O)C1(C)CC(c2ccccc2)=NO1 (configuration not stated)	i	i
Fc1cccc(CN2CCc3nc(Nc4ccc5c(c4)OCCO5)ncc3C2)c1	i	i
NS(=O)(=O)c1ccc(C23CC4CC(CC(C4)C2)C3)cc1	i	i
CN(C)CCC(c1ccc(Cl)cc1)c1ccccn1 (configuration not stated)	nt	i
SMILES	mHTT CaM bind	Pf apPOL inh
COCCN=C1Nc2ccccc2NC12CCCN(C(=O)Nc1ccc(OC)cc1C)C2 (configuration not stated)	69.9	i
COc1ccccc1CN1CCc2nc(Nc3ccc4c(c3)OCO4)ncc2C1	51	i
O=C(NCc1ccccc1Cl)c1c(F)cccc1F	i	i
O=C(c1ccc(OCC2CCN(C(=O)c3ccccc3Cl)CC2)cc1)N1CCCC1	i	i
CCc1ccc2ncc(C#N)c(N3CCC(C(=O)NCc4ccc(F)cc4)CC3)c2c1	i	i
CN(C)CCNC(=O)CN1C(=O)/C(=C/c2ccc(Cl)cc2)Sc2ccccc21	i	i
O=C(Nc1ccc(N2CCOCC2)c(Cl)c1)c1ncn[nH]1	82	i
O=C(Nc1c2c(nn1-c1cccc(Cl)c1)CSC2)C1CC1	i	i
O=C(Nc1cccc(Cl)c1)c1cc(S(=O)(=O)NCCc2ccccc2)ccc1F	51.0	i
O=C1C2CCCCC2C(=O)N1c1ccc(S(=O)(=O)N2CCOCC2)cc1 (configuration not stated)	i	i
COc1ccc(NS(=O)(=O)C2CCS(=O)(=O)C2)cc1 (configuration not stated)	i	99.8
O=C(Cn1cnc2sc3c(c2c1=O)CCCC3)NCCCC(=O)Nc1ccc2c(c1)OCO2	i	i
S=c1[nH]nc(-c2ccncc2)n1/N=C/C=C/c1ccco1	i	nt
CCc1cc(C(=O)COc2ccc(F)cc2)c(O)cc1O	i	i
Cc1cc2[nH]c(C(=O)Nc3ccccc3C)c(CN3CCOCC3)c2s1	50	i
COc1ccc(-c2csc(Nc3ccc(N(C)C)cc3)n2)cc1OC	97	i
O=C(NCCCn1cccn1)C1CCc2sc(C(=O)N3CCCCCC3)cc2C1 (configuration not stated)	i	i
CCn1ccc2sc(C)c(C(=O)N3CCC(Cc4ccccc4)CC3)c2c1=O	80.0	i
CCSc1nnc(NC(=O)c2cnccn2)s1	i	i
CN(C)c1cccc(OCc2noc(-c3cccc(Cl)c3)n2)c1	62	i
